Source: PubChem (National Center for Advancing Translational Sciences (NCATS))
NS1 function inh: qHTS Assay for Inhibitors of Influenza NS1 Protein Function; Potency, µM (top dose mostly 46.1 µM), without a hit: at the highest dose activity, positive = more growth; 270,000 tested, 0.4% active; AID 2326, 2010; calls by dose curve; further: potency means the concentration at half of the fitted maximal effect; actives are rising curves; nearly all actives have a fitted effect of over 50% in size
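Recovery from NS1-induced slow growth read by OD600 in budding yeast switched to galactose assay medium (pH 6.0, -URA) at 1:100 dilution. Compound 23 nl per well; the matching strain lacking NS1 serves as control.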
SARS PLpro yeast: qHTS of Yeast-based Assay for SARS-CoV PLP; 330,000 tested, 0.19% active; S. cerevisiae expressing SARS-CoV PLpro, growth rescue; Potency, µM (highest dose often 32.9 µM), for the others: top-dose activity, positive = growth rescue, most hits filed as activators; calls by dose curve; further: potency means the concentration at half of the fitted maximal effect; 0% is about no effect; nearly all actives have a fitted effect of over 55% in size
CHX counter: Cycloheximide Counterscreen for Small Molecule Inhibitors of Shiga Toxin; cell reporter, cycloheximide protein synthesis inhibition counterscreen; max response, %; 300,000 tested, 12% active; AID 2314, 2010; in the data active means max response mostly above about 13%, no sharp cut-off; inactive means mostly below about 14%; further: read at 38.3 µM for the half of the compounds with a filed dose; 0% is about no effect
Pf growth 96h: Primary qHTS for delayed death inhibitors of the malarial parasite plastid, 96 hour incubation. P. falciparum luciferase reporter growth, 96 h. AID 504834, 2011. Potency, µM (series often up to 28.7 µM), for the others: top-dose activity change, negative = inhibition, actives largely listed as inhibitors. 320,000 tested, 6.9% active; further: potency means the concentration at half of the fitted maximal effect; on the % scale 0 is the no-effect control and ±100 the full control effect
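96 h incubation, 37 C, 5% CO2, of luciferase-reporter P. falciparum-infected RBCs (2% hematocrit, 0.05% parasitemia final) with test compounds; endpoint luminescence.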
Pf growth 48h: Primary qHTS for delayed death inhibitors of the malarial parasite plastid, 48 hour incubation; P. falciparum luciferase growth in erythrocytes, 48 h; Potency, µM (titrated, usually from 28.7 µM), inactives show at the highest dose activity change, negative = inhibition, hits mostly inhibitors; AID 504832, 2011; 310,000 tested, 5.9% active; further: potency means the concentration at half of the fitted maximal effect; on the % scale 0 is the no-effect control and ±100 the full control effect
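First compound was added to culture medium, then infected red cells at 0.1% parasitemia and 2% hematocrit (final). After incubation at 37 C under 5% CO2, luciferase detection reagent was dispensed and light output recorded.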
Shiga toxin inh: A qHTS for Small Molecule Inhibitors of Shiga Toxin; AID 2315, 2010; inhibition, % at 38.7 µM; 290,000 tested, 9.2% active; Vero cells, Shiga toxin protein synthesis inhibition reporter; in the data active means inhibition mostly above about 28%, no sharp cut-off; inactive means mostly below about 43%; further: 0% is about no effect
* = called active by the depositor. Rows were chosen to be rich in hits. Some 21% of all compounds tested hit in one or more screens of this group. Unless noted, the call rests on the fitted dose curve; in most records, active means well fitted inhibition curve with a large enough effect; inconclusive means small, poorly fitted or top-dose-only effect, or another doubt; inactive means no such curve, though single readings can be large or run the other way.

What do the screens show for `CCC1CCCCN1C(=O)c1ccc2c(c1)C(=O)N(c1ccc(C)cc1)C2=O` (stereo unspecified)?
NS1 function inh: -4%; SARS PLpro yeast: -3%; CHX counter: -2; Pf growth 96h: 34%; Pf growth 48h: 5%; Shiga toxin inh: -10

How did Cc1nc2ccc(NC(=O)c3ccc(S(=O)(=O)N(C)c4ccccc4)cc3)cc2s1 do in these assays?
NS1 function inh: inconclusive; SARS PLpro yeast: -2%; CHX counter: 7; Pf growth 96h: inconclusive; Pf growth 48h: inconclusive; Shiga toxin inh: -3

Results for COc1ccc(C(C(=O)NC2CCCCC2)N(C(=O)CCl)c2ccc(Cl)cc2)cc1 (stereo unspecified) ?
NS1 function inh: -6%; SARS PLpro yeast: -10%; CHX counter: 12; Pf growth 96h: 3.7µM*; Pf growth 48h: -5%; Shiga toxin inh: 13

How did O=C(Nc1nc2c(ccc3ccccc32)s1)c1cc([N+](=O)[O-])ccc1N1CCOCC1 do in these assays?
NS1 function inh: 5%; SARS PLpro yeast: 2%; CHX counter: 45*; Pf growth 96h: inconclusive; Pf growth 48h: inconclusive; Shiga toxin inh: 73*

What do the screens show for `O=C(COc1ccc(-n2cnnn2)cc1)Nc1ccc(F)c(F)c1`?
SARS PLpro yeast: 0%

What do the screens show for `COc1ccc(/C=N/NC(=O)c2ccc(N(C)S(=O)(=O)c3ccccc3)cc2)cc1`?
SARS PLpro yeast: 4%; CHX counter: 13; Pf growth 96h: 36%; Pf growth 48h: inconclusive; Shiga toxin inh: 38

What do the screens show for `O=C(c1ccc2ccccc2n1)N1CCN(c2ccccc2O)CC1`?
NS1 function inh: -10%; SARS PLpro yeast: -5%; CHX counter: 52*; Pf growth 96h: 13µM*; Pf growth 48h: inconclusive; Shiga toxin inh: 88*

How did CC(C)NC(=O)Nc1cccc(Cl)c1 do in these assays?
NS1 function inh: -1%; SARS PLpro yeast: -1%; CHX counter: 11; Pf growth 96h: 75%; Pf growth 48h: -6%; Shiga toxin inh: 24

How did CC(=O)c1ccc(Nc2nc(-c3cccnc3)cs2)cc1 do in these assays?
NS1 function inh: 16%; SARS PLpro yeast: 7%; CHX counter: 22*; Pf growth 96h: inconclusive; Pf growth 48h: 69%; Shiga toxin inh: 20

How did Cc1cccc(NC(=O)c2ccc(S(=O)(=O)C(F)F)cc2)c1C do in these assays?
NS1 function inh: 18%; SARS PLpro yeast: 8%; CHX counter: 16*; Pf growth 96h: 0%; Pf growth 48h: 37%; Shiga toxin inh: 24

How did Cc1cccc(C)c1NC(=O)c1cnn(-c2ccccc2)c1C do in these assays?
NS1 function inh: -19%; SARS PLpro yeast: -6%; CHX counter: 2; Pf growth 96h: inconclusive; Pf growth 48h: -22%; Shiga toxin inh: -10

What do the screens show for `O=C(c1ccc(Cn2c(=S)[nH]c3cc4c(cc3c2=O)OCO4)cc1)N1CCN(c2ncccn2)CC1`?
NS1 function inh: 15%; SARS PLpro yeast: 2%; CHX counter: -4; Pf growth 96h: inconclusive; Pf growth 48h: 12µM*; Shiga toxin inh: -7

Results for CC(=O)c1ccc(OCCCC(=O)Nc2cccc(S(=O)(=O)N3CCCCC3)c2)cc1 ?
SARS PLpro yeast: -1%; Pf growth 96h: inconclusive; Pf growth 48h: 13µM*

What do the screens show for `O=C(N/N=C/c1ccco1)c1cc(-c2ccc(Br)s2)[nH]n1`?
NS1 function inh: 2%; SARS PLpro yeast: 0%; CHX counter: 5; Pf growth 96h: inconclusive; Pf growth 48h: inconclusive; Shiga toxin inh: 23

Results for O=S(=O)(NCc1ccccn1)c1ccc(Cl)c(C(F)(F)F)c1 ?
NS1 function inh: 14%; SARS PLpro yeast: 1%; CHX counter: -6; Pf growth 96h: 13%; Pf growth 48h: 228%; Shiga toxin inh: 9

How did Cc1ccccc1Nc1nnc(SCC(=O)Nc2ccccc2[N+](=O)[O-])s1 do in these assays?
NS1 function inh: inconclusive; SARS PLpro yeast: -2%; CHX counter: 28*; Pf growth 96h: inconclusive; Pf growth 48h: 24%; Shiga toxin inh: 45*

What do the screens show for `Cc1cc(S(=O)(=O)NCC(C)C)ccc1OCC(=O)NCc1ccccn1`?
NS1 function inh: 0%; CHX counter: 0; Pf growth 48h: 2%; Shiga toxin inh: -12

What do the screens show for `Fc1ccc(N2CCN(c3cnc4ccccc4n3)CC2)cc1`?
NS1 function inh: -9%; SARS PLpro yeast: -2%; CHX counter: 49*; Pf growth 96h: 207%; Shiga toxin inh: 91*

How did O=C1S/C(=C\c2ccc(N3CCOCC3)o2)C(=O)N1c1ccccc1 do in these assays?
SARS PLpro yeast: -2%; CHX counter: 31*; Pf growth 96h: 55%; Pf growth 48h: -16%; Shiga toxin inh: 153*

Results for O=C(c1ccc([N+](=O)[O-])cc1)n1nc(-c2ccccc2)nc1NCc1ccc(F)cc1 ?
NS1 function inh: 2%; SARS PLpro yeast: 11%; CHX counter: 17*; Pf growth 96h: 194%; Pf growth 48h: -6%; Shiga toxin inh: 37*

How did COc1cc(-c2nc(CN3CCN(c4ncccn4)CC3)c(C)o2)ccc1F do in these assays?
NS1 function inh: -4%; SARS PLpro yeast: -1%; CHX counter: 17; Pf growth 96h: -95%; Pf growth 48h: -3%; Shiga toxin inh: 36

What do the screens show for `Cc1cc(NCCCCO)n2c(nc3ccccc32)c1C#N`?
NS1 function inh: -4%; SARS PLpro yeast: 3%; CHX counter: -1; Pf growth 96h: 27%; Pf growth 48h: 10µM*; Shiga toxin inh: -2

What do the screens show for `O=C(CCCN1C(=O)c2ccccc2C1=O)NCCc1ccc(OC(F)F)cc1`?
NS1 function inh: -45%; SARS PLpro yeast: -1%; CHX counter: -1; Pf growth 96h: 12%; Pf growth 48h: 23%; Shiga toxin inh: -14

Results for OCC1(CCc2ccccc2)CCN(Cc2ccc(OC(F)F)cc2)CC1 ?
NS1 function inh: 0%; SARS PLpro yeast: -2%; CHX counter: -1; Pf growth 96h: 13µM*; Pf growth 48h: -28%; Shiga toxin inh: 16

Results for CC(C)(C)c1ccc(-c2nc(NCc3cccnc3)c3ccccc3n2)cc1 ?
NS1 function inh: -65%; SARS PLpro yeast: -90%; CHX counter: 51*; Pf growth 96h: 17%; Pf growth 48h: inconclusive; Shiga toxin inh: 76*

How did CSc1ccccc1OCc1cc(C(=O)N(C)Cc2ccc3nsnc3c2)no1 do in these assays?
NS1 function inh: -8%; SARS PLpro yeast: -2%; CHX counter: 52*; Pf growth 96h: 82%; Pf growth 48h: 31%; Shiga toxin inh: 100*

How did CC(C)(C)NC(=O)CSc1nc(O)cc(=O)n1-c1ccccc1F do in these assays?
NS1 function inh: inconclusive; SARS PLpro yeast: -1%; CHX counter: -5; Pf growth 96h: 42%; Pf growth 48h: 2.6µM*; Shiga toxin inh: -1
